The record followed here is PubChem BioAssay.

A short description of experiment [1]: reducers of endogenous Her2 protein level, primary screen, SKBR3 breast tumor cells, AlphaScreen, ATP viability (AID 461;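 active = Her2 level under about 52% in both replicate screens, with viability over 70% of control, limit read from the data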;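 for Her2 level: lower value means less Her2 protein in the cells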;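 for viability: percent of carrier control wells set as 100% viability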). The following applies: 18-24 h, measured here: SKBR3 viability, ATP luminescence, at 10 µM. Background: Bead proximity is the source of the signal in Alpha formats.
Experiment [2] has as its target Receptor tyrosine-protein kinase erbB-2 (Homo sapiens) (UniProt P04626). Described as above. The note with it: 18-24 h, at 10 µM, stronger effect = lower value.
Experiment [3] is described as follows: SK-BR-3 cell growth inhibitors, pilot screen, 24 h, human (AID 572;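 active = viability at or below 10% of carrier control in both of two separate runs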;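 note: compound exposure lasted between 18 and 24 h rather than exactly 24 h; 100% = carrier-treated control wells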). The following applies: SK-BR-3 viability, CellTiter-Glo luminescence, at 10 µM, stronger effect = lower value. On the technique in general: ATP-based viability assays read luminescence as a measure of living cells.
A short description of experiment [4]: HUVEC growth inhibition – cell-based, human, primary screen (AID 575;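 active = viability at or below 30% in both replicate assays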;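 note: 100% = median of untreated cell wells with 0.1% DMSO on each plate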). The following applies: HUVEC proliferation, CellTiter-Glo luminescence, 72 h; at 10 µM; stronger effect = lower value.
Experiment [5] can be described thus: growth inhibitors of H69AR lung tumor, primary screen, human, duplicate replicates (AID 580;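 active = viability at or under a set limit in both replicates, limit being median viability minus 3 SD, cut at about 48% in these data, passing the limit was not always enough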;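 note: 100% = mean luminescence of untreated wells and 0% = no signal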). The following applies: H69AR lung tumor cells viability, ATP luminescence, 72 h; at 10 µM; stronger effect = lower value.
A short description of experiment [6]: reversal of MRP1-mediated doxorubicin resistance, pilot screen, H69AR cells, doxorubicin co-treatment (AID 601;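 active = viability loss from added drug above about 55%, and viability with drug at most 40%, in both replicates, limit read from the data, passing the limit was not always enough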). The following applies: CellTiter-Glo, 72 h, at 10 µM; for differential viability (reversal): stronger effect = higher value.
Experiment [7] can be described thus: 384-well plate pilot, post-Golgi transport modulator project, inhibition of yeast transport mutant growth (AID 636; in the data active = inhibition above about 31%). The note with it: absorbance 615 nm, about 18 h, stronger effect = higher value.
Experiment [8] in a line: growth suppression of yeast trafficking mutant, preliminary HTS, modulators of trafficking downstream of Golgi apparatus project, 1536-format plate, OD 615 nm (AID 637). The following applies: yeast transport mutant growth, absorbance 615 nm, 18 h; stronger effect = higher value.
The nature of experiment [9]: OD615 S. cerevisiae growth inhibition, permissive medium, pilot counter-assay, permissive growth control for S. cerevisiae lifespan shortening project (AID 705;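 active = growth inhibition above 25% in both replicates, a cutoff set 3 SD above the mean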). The following applies: OD615, 24 h, at 10 µM, stronger effect = higher value.
Experiment [10] is described as follows: Restrictive medium S. cerevisiae growth inhibition, OD615, pilot screen of yeast lifespan reduction project, restrictive growth control (AID 706;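 active = growth inhibition above a set limit, 3 SD over mean compound inhibition, in both replicates, cut at about 43% in these data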;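 note: modified DeaD lifespan yeast strain shifted to restrictive glucose medium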). The note with it: OD615, 48 h, at 10 µM, stronger effect = higher value.
The nature of experiment [11]: viability gain of MRP-1-high H69AR cells under doxorubicin, pilot screen, MRP-1 activator project, CellTiter-Glo, duplicate (AID 807;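 active = viability increase at or above a cutoff of the median across tested compounds plus 3 SD, cut at about 8.5% in these data, passing the limit was not always enough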;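 note: compound pretreatment 18-22 h then 72 h combined with doxorubicin; 0% = doxorubicin alone and 100% = vehicle without doxorubicin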). The note with it: H69AR viability with doxorubicin, CellTiter-Glo luminescence; at 10 µM; stronger effect = higher value.
Experiment [12] in a line: growth suppression of beta-catenin knockout HCT116, pilot screen, human colon tumor cells (AID 823;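 active = cell viability at or below a set limit in both duplicate runs, the limit being the all-compound median minus 4 SD, cut at about 23% in these data, passing the limit was not always enough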;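 note: 0% = wells killed by 20 µM Hyamine and 100% = untreated DMSO cell wells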). The following applies: CellTiter-Glo, 60 h, at 10 µM, stronger effect = lower value.
A short description of experiment [13]: growth suppression of PTEN-deleted HCT116, pilot screen, cell-based, HCT116 clonal line, CellTiter-Glo (AID 824;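 active = viability at or below 27.92% in each of two runs, the all-compound median minus 4 SD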;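 note: 0% = 20 µM Hyamine control and 100% = vehicle cell control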). The note with it: 60 h, at 10 µM, stronger effect = lower value.
The nature of experiment [14]: inhibitors of the yeast RAM network, pilot screen, dse1pr::URA3 reporter, 5-FOA selection (AID 869;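 active = inhibition over a set limit, the all-compound mean plus 3 SD, in both replicate runs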;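 note: 0% = DMSO wells with no growth and 100% = 10 µM 1-NA-PP1 with full growth; RAM network block rescues cells from 5-FOA so hits raise OD615 growth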). The following applies: S. cerevisiae dse1pr::URA3 5-FOA growth, OD615, 2 d; at 10 µM; stronger effect = higher value; strain carries analog-sensitive mutant Cbk1 kinase.
The nature of experiment [15]: RAM signaling pathway blockade in yeast – S. cerevisiae, Pdr1DBD-CYC8 efflux-inhibited sensitized strain, primary screen (AID 1298;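 active = RAM network inhibition above 8.4% in each of two replicates, 3 SD over the compound average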;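 note: 0% = DMSO untreated cells without growth and 100% = 10 µM 1-NA-PP1 full growth; higher means more yeast growth rescued from 5-FOA killing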). The following applies: S. cerevisiae cbk1-as DSE1-URA3 strain, 5-FOA growth OD615, 2 d; at 50 µM; stronger effect = higher value.
The mark [16] stands for this setting: H69AR cells + 2 uM doxorubicin, measured here: viability with 2 uM doxorubicin, stronger effect = lower value.
The mark [17] stands for this setting: H69AR cells, compound alone cytotoxicity.

Results filed as inconclusive are left out. Calls of active or inactive are those of the source. Cut-off read from the data, not from the text of the source, unless noted: active = inhibition above about 30%; inactive = the rest.

Sequence of Receptor tyrosine-protein kinase erbB-2 (Homo sapiens) (P04626 whole entry, looked up): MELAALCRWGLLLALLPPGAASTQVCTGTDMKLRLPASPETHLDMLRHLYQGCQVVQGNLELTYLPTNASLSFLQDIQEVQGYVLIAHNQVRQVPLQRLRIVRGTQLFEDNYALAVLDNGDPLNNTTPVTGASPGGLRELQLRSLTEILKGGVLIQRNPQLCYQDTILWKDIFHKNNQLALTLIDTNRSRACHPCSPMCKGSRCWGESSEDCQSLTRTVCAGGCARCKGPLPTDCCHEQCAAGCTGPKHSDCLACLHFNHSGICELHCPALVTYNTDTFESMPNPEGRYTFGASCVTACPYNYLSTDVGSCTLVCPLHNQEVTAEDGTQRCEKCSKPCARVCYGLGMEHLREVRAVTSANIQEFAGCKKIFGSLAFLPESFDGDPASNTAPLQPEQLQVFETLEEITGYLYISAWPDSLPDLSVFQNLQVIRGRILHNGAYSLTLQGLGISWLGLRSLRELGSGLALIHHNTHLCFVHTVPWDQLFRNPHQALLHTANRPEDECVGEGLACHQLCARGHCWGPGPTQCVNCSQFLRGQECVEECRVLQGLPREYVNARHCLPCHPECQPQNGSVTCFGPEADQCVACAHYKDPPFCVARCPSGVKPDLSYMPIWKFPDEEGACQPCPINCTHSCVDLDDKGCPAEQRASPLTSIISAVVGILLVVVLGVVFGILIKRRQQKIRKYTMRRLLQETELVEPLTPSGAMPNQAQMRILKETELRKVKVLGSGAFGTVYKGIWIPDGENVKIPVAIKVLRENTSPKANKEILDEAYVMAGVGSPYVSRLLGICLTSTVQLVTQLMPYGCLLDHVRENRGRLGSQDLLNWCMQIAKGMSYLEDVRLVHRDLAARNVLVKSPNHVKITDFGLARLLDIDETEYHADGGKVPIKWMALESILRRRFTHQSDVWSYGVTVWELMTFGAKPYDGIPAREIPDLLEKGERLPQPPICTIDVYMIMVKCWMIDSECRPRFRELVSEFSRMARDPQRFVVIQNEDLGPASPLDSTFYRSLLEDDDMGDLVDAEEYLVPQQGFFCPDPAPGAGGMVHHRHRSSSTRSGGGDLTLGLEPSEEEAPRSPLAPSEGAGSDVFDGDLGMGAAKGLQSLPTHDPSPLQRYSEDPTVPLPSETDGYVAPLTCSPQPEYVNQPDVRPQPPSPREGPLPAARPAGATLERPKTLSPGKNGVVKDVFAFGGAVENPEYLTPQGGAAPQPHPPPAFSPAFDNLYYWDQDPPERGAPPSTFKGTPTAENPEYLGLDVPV

Take `COc1ccc(N2CCN(C(=O)C(C)(C)Oc3ccc(Cl)cc3)CC2)cc1`: the viability in [1] was 85%; in experiment [3], 85% (inactive); in experiment [4] it was 76.9% (inactive); in experiment [5], 68.4% (inactive); in [6] (setting [16]), 78.6%; in experiment [6] (setting [17]), 68.4%. For the same compound, the viability in experiment [12] is 74.4% (inactive); in [13] it was 71.7% (inactive). In [2], the Her2 level was 91.5% (inactive). Besides, in experiment [6] (H69AR cells + 2 uM doxorubicin), the differential viability (reversal) was -10.2% (inactive). In addition, the inhibition in [7] was -1.07% (inactive); in experiment [8], -2.83% (inactive); in experiment [14], 1.45% (inactive). Further, the growth inhibition is -6.29% (inactive) in [9] and 5.29% (inactive) in [10]. Further, the viability increase in experiment [11] is -4.56% (inactive). The RAM network inhibition in [15] is 9.33% (inactive).

Regarding `O=C(c1ccc(Br)cc1)N1CCN(S(=O)(=O)c2ccccc2)CC1`, the viability in experiment [1] is 113%; in [3] it was 113% (inactive); in [4] it was 103% (inactive); in experiment [5], 92.6% (inactive); in experiment [6] (setting [16]), 94.9%; in experiment [6] (setting [17]) it was 92.6%. Besides, the viability in [12] is 84.7% (inactive); in experiment [13] it was 90.4% (inactive). In addition, the Her2 level in experiment [2] is 120% (inactive). Also, in experiment [6] (H69AR cells + 2 uM doxorubicin), the differential viability (reversal) was -2.33% (inactive). The values for the inhibition in experiment [7], in experiment [8] and in [14] were 3.33% (inactive), 2.33% (inactive) and 1.71% (inactive), respectively. The growth inhibition in experiment [9] was 4.02% (inactive); in experiment [10], 11.1% (inactive). Moreover, in [11], the viability increase was -1.15% (inactive). Further, in [15], the RAM network inhibition is 1.8% (inactive).

Turning to `O=C(O)C1C2C=CC3(CN(C4CCCC4)C(=O)C13)O2` (stereo not drawn), the viability in [1] is 101%; in [3] it was 101% (inactive); in experiment [4], 100% (inactive); in [5], 83.7% (inactive); in [6] (setting [16]), 93.1%; in [6] (setting [17]) it was 83.7%. For the same compound, the viability in experiment [12] was 104% (inactive); in experiment [13], 95.5% (inactive). For the same compound, in experiment [2], the Her2 level was 100% (inactive). Also, in experiment [6] (H69AR cells + 2 uM doxorubicin), the differential viability (reversal) is -9.36% (inactive). The inhibition is -7.07% (inactive) in [7], -4.83% (inactive) in experiment [8] and 2.34% (inactive) in experiment [14]. For the same compound, the values for the growth inhibition in experiment [9] and in experiment [10] were 1.69% (inactive) and 2.54% (inactive), respectively. For the same compound, the viability increase in experiment [11] was -0.64% (inactive). Also, in experiment [15], the RAM network inhibition is -0.17% (inactive).

As to `Cc1nc2ccc(S(=O)(=O)NC(C(=O)NCc3cccs3)C(C)C)cc2s1` (stereo not drawn), the viability in experiment [1] was 88.5%; in experiment [3], 88.5% (inactive); in experiment [4], 97.9% (inactive); in experiment [5] it was 111% (inactive); in experiment [6] (setting [16]), 92.6%; in experiment [6] (setting [17]) it was 111%. For the same compound, the viability in experiment [12] is 102% (inactive); in experiment [13], 99.6% (inactive). Further, the Her2 level in experiment [2] was 116% (inactive). For the same compound, the differential viability (reversal) in [6] (H69AR cells + 2 uM doxorubicin) was 18.2% (inactive). For the same compound, the inhibition in [7] was -5% (inactive); in [8] it was -2.67% (inactive); in experiment [14] it was 2.96% (inactive). For the same compound, the growth inhibition was -3.81% (inactive) in experiment [9] and -9.54% (inactive) in experiment [10]. In [11], the viability increase is -0.45% (inactive). Moreover, the RAM network inhibition in experiment [15] is 5.02% (inactive).

On to `O=C(Nc1ccc(N2C(=O)C3C4C=CC(C4)C3C2=O)cc1)Nc1nncs1` (stereo not drawn), for which the viability in experiment [1] was 92%; in [3] it was 92% (inactive); in [4] it was 96.2% (inactive); in experiment [5] it was 87.8% (inactive); in experiment [6] (setting [16]) it was 85.6%; in [6] (setting [17]) it was 87.8%. Further, the viability in [12] was 97.6% (inactive); in [13] it was 95.3% (inactive). In experiment [2], the Her2 level was 108% (inactive). The differential viability (reversal) in experiment [6] (H69AR cells + 2 uM doxorubicin) was 2.15% (inactive). Besides, the inhibition in [7] is -3.47% (inactive); in experiment [8] it was 0.83% (inactive); in experiment [14], 0.53% (inactive). The growth inhibition in [9] was -7.11% (inactive); in experiment [10], 6.49% (inactive). Further, the viability increase in experiment [11] was -1.28% (inactive). In addition, in experiment [15], the RAM network inhibition is 3.5% (inactive).

As for `CN1CCN(Cc2nc3c(c(=O)[nH]c(=O)n3C)n2CCc2ccccc2)CC1`, the viability was 82% in [1]; 82% (inactive) in experiment [3]; 91.2% (inactive) in experiment [4]; 93% (inactive) in experiment [5]; 97.2% in experiment [6] (setting [16]); 93% in experiment [6] (setting [17]). In addition, the values for the viability in [12] and in [13] were 92% (inactive) and 93.5% (inactive), respectively. Also, the Her2 level in [2] was 96% (inactive). In experiment [6] (H69AR cells + 2 uM doxorubicin), the differential viability (reversal) is -4.29% (inactive). The inhibition is -6% (inactive) in [7], -5% (inactive) in experiment [8] and 0.565% (inactive) in [14]. In addition, the growth inhibition was -4.41% (inactive) in experiment [9] and 1.98% (inactive) in [10]. The viability increase in experiment [11] was -4.22% (inactive). For the same compound, in experiment [15], the RAM network inhibition is 1.56% (inactive).

Regarding `Cc1ccc(OCC(O)CN2C(=O)NC(C)(C)C2=O)cc1C` (stereo not drawn), the viability was 105% in experiment [1]; 105% (inactive) in experiment [3]; 88% (inactive) in [4]; 102% (inactive) in experiment [5]; 86.4% in [6] (setting [16]); 102% in experiment [6] (setting [17]). Moreover, the viability in experiment [12] was 105% (inactive); in experiment [13], 94% (inactive). Moreover, in [2], the Her2 level was 94.5% (inactive). For the same compound, the differential viability (reversal) in experiment [6] (H69AR cells + 2 uM doxorubicin) was 15.8% (inactive). Further, the values for the inhibition in experiment [7], in experiment [8] and in [14] were -5.73% (inactive), 5.08% (inactive) and 0.65% (inactive), respectively. In addition, the growth inhibition in [9] was -11.3% (inactive); in [10], -19.3% (inactive). Moreover, the viability increase in experiment [11] is -0.62% (inactive). Besides, in experiment [15], the RAM network inhibition is 4.18% (inactive).

Take `COc1cccc(NC(=O)c2ccco2)c1`: the viability was 99% in [1]; 99% (inactive) in [3]; 94.5% (inactive) in experiment [4]; 94.9% (inactive) in [5]; 87.2% in [6] (setting [16]); 94.9% in experiment [6] (setting [17]). In addition, the viability in experiment [12] was 107% (inactive); in experiment [13] it was 98.7% (inactive). Further, in experiment [2], the Her2 level is 116% (inactive). Besides, the differential viability (reversal) in experiment [6] (H69AR cells + 2 uM doxorubicin) was 7.72% (inactive). In addition, the inhibition was -3.38% (inactive) in experiment [7], -4.33% (inactive) in experiment [8] and 0.235% (inactive) in experiment [14]. Besides, the growth inhibition in experiment [9] is -0.175% (inactive); in [10], 6.41% (inactive). For the same compound, the viability increase in experiment [11] is -4.31% (inactive). In experiment [15], the RAM network inhibition is -0.82% (inactive).

Turning to `CCN(C(=O)c1cc(Cl)ccc1OC)c1ccccc1`, the viability was 91.5% in experiment [1]; 91.5% (inactive) in experiment [3]; 95.6% (inactive) in [4]; 103% (inactive) in [5]; 101% in experiment [6] (setting [16]); 103% in experiment [6] (setting [17]). The figures for the viability in experiment [12] and in [13] were 89.5% (inactive) and 90% (inactive), respectively. For the same compound, the Her2 level in experiment [2] is 110% (inactive). For the same compound, the differential viability (reversal) in [6] (H69AR cells + 2 uM doxorubicin) is 2.06% (inactive). Moreover, the inhibition in [7] is 1.04% (inactive); in experiment [8] it was -10.3% (inactive); in [14], 2.85% (inactive). The growth inhibition was -16.1% (inactive) in [9] and -19.6% (inactive) in experiment [10]. Further, the viability increase in experiment [11] was -2.05% (inactive). For the same compound, the RAM network inhibition in experiment [15] was 3.26% (inactive).

A word on the viability: it is a read-out of living cells in per cent, often relative to untreated cells. The term inhibition denotes the drop in the measured response relative to a control, in per cent.
